The results in this text go back to PubChem BioAssay (NCATS).

Inconclusive results are not listed. Activity calls are given as the source filed them. Unless noted, calls follow the shape of the dose curve; as a rule, active = well fitted curve in the direction sought with a large enough effect; inconclusive = small, poorly fitted or top-dose-only effect, or another doubt; inactive = no such curve, though single readings can be large; an effect the other way counts as inactive or inconclusive.

The nature of test [1]: qHTS assay for small molecule antagonists of peroxisome proliferator-activated receptor delta signaling (AID 588535).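 Also: cells co-treated with a PPAR-delta agonist as stimulator during compound exposure.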 To be noted: HEK293T PPARd-UAS-bla, beta-lactamase FRET ratio, 18 h; 460 nm channel. The essentials: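 Fluorescence from CCF4-loaded GeneBLAzer PPAR-delta-UAS-bla HEK293T cells (2 hrs RT loading) quantified reporter inhibition after an 18 hr, 37 C compound exposure across a titration.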
Background: qHTS replaces the single test concentration by a dilution series.

Test [2] has as its target Peroxisome proliferator-activated receptor gamma (Homo sapiens) (UniProt P37231). Put plainly: qHTS assay for small molecule agonists of peroxisome proliferator-activated receptor gamma signaling (AID 588536; active = well fitted curve in the direction sought with a large enough effect in the signal ratio, with a control signal flat, not every such curve was filed as active; the % refers to the signal ratio;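 also: 0% = DMSO basal wells and 100% = rosiglitazone at 2 µM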). To be noted: HEK293 PPARg-UAS-bla, beta-lactamase ratio, 16 h, percent of rosiglitazone response, DMSO as zero; series mostly up to 76.7 µM. The method in brief:
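Using GeneBLAzer HEK293 cells, response was quantified by CCF4 fluorescence and normalized between basal DMSO (0%) and rosiglitazone 2 uM (100%); curves yielded half-maximal stimulation concentration and efficacy.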

Test [3] has the same target. Put plainly: qHTS assay for small molecule antagonists of peroxisome proliferator-activated receptor gamma signaling (AID 588537; active = well fitted inhibition curve with a large enough effect in the signal ratio, with a control signal flat, not every such curve was filed as active; the % refers to the signal ratio;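 also: reporter cells co-stimulated with 50 nM rosiglitazone agonist during compound treatment; % of control where 0% means no effect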). To be noted: HEK293 PPARg-UAS-bla, beta-lactamase ratio, antagonist mode; series mostly up to 76.8 µM. The essentials: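 Fluorescence at 460 and 530 nm (405 nm excitation) reported beta-lactamase cleavage of CCF4 after 2 h room-temperature loading. HEK293 reporter cells in 1% charcoal/dextran-treated FBS had received compound and rosiglitazone for 16 h.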

In test [4] the target is Vitamin D3 receptor (Homo sapiens) (UniProt P11473). Briefly: qHTS assay for small molecule antagonists of vitamin D receptor signaling (AID 588541; calls by dose curve;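 also: receptor activated by calcitriol during compound treatment; % is scaled to controls: 0 for no effect and ±100 for the full control effect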). Conditions: HEK293T VDR-UAS-bla, beta-lactamase ratio, antagonist mode; series mostly up to 76.7 µM. The essentials:
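VDR-UAS-bla HEK293T cells in 2% charcoal-stripped FBS were stimulated with 1-alpha,25-dihydroxyvitamin D3 (3 nM final) plus compound for 16 h at 37 C. The beta-lactamase CCF4 readout was normalized to 50 nM agonist and DMSO, and Hill fits gave IC50.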

Test [5] has the same target. Briefly: qHTS assay for small molecule agonists of vitamin D receptor signaling (AID 588543; calls by dose curve;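 also: 0% = DMSO basal and 100% = reference agonist control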). Conditions: HEK293T VDR-UAS-bla, beta-lactamase ratio, 16 h; series mostly up to 76.8 µM. The essentials:
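GeneBLAzer VDR-UAS-bla HEK293T cells in 2% charcoal-stripped FBS medium were dosed with compound titrations for 16 h at 37 °C; CCF4 β-lactamase readout (405 nm ex, 460/530 nm em). EC50 and efficacy from Hill fits, normalized to 50 nM calcitriol (100%) and DMSO (0%).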

Test [6] is described as follows: qHTS assay for small molecule antagonists of retinoid X receptor alpha signaling (AID 588546; active = well fitted inhibition curve with a large enough effect in the signal ratio, with a control signal flat, not every such curve was filed as active; the % refers to the signal ratio;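 also: cells stimulated with 9-cis-retinoic acid as agonist; % is scaled to controls: 0 for no effect and ±100 for the full control effect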). To be noted: HEK293T RXRa-UAS-bla, beta-lactamase ratio, antagonist mode; measured here: W530 green channel, cytotoxicity proxy. The essentials: (§1)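 Beta-lactamase reporter inhibition, read as CCF4 fluorescence ratio (ex 405, em 460/530 nm) after 2 h at RT. HEK293T UAS-bla cells, 2500/well, were stimulated with 9-cis-RA at 500 or 100 nM final alongside test compound for 18 h at 37 C.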

For test [7], the target named is Retinoic acid receptor RXR-alpha (Homo sapiens) (UniProt P19793). Described as above. To be noted: HEK293T RXRa-UAS-bla, beta-lactamase ratio, antagonist mode. The essentials: as §1
Retinoic acid receptor RXR-alpha (Homo sapiens), sequence (P19793 whole entry, looked up): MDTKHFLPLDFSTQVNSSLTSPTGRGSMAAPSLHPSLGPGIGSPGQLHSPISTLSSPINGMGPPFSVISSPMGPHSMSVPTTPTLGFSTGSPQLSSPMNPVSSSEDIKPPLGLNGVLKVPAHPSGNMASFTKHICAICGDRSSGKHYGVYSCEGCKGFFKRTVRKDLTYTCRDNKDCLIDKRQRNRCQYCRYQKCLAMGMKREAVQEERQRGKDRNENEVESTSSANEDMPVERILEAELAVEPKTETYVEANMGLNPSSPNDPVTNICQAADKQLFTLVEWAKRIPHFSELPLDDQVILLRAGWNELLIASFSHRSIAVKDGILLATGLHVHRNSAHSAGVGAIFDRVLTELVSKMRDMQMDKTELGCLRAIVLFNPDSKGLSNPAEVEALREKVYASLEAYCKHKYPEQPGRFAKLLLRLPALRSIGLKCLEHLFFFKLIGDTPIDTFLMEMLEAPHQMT
The target of test [8] is Thyroid hormone receptor beta (Homo sapiens) (UniProt P10828). Put plainly: qHTS assay for small molecule antagonists of thyroid hormone receptor beta signaling (AID 588547; active = well fitted inhibition curve with a large enough effect in the signal ratio, with a control signal flat, not every such curve was filed as active; the % refers to the signal ratio;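 also: cells stimulated with 0.4 nM T3 agonist during compound exposure; % is scaled to controls: 0 for no effect and ±100 for the full control effect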). To be noted: TR-UAS-bla HEK293, beta-lactamase ratio, antagonist mode, 18 h. The essentials:
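TR-UAS-bla GripTite HEK293 cells in 2% charcoal/dextran FBS medium; compounds 0.59 nM to 92 uM with T3 at 0.4nM final, 18 h at 37 C. Beta-lactamase read by CCF4 fluorescence (460/530 nm); Hill fits gave IC50 and efficacy.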

Test [9] can be described thus: qHTS assay for small molecule agonists of the antioxidant response element (ARE) signaling pathway (AID 651741; active = well fitted activation curve with a large enough effect in the signal ratio; the % refers to the signal ratio; also: potency is read from the fitted curve at half-maximal effect; as to activation: % of control where 0% means no effect). To be noted: HepG2 ARE-bla reporter, beta-lactamase FRET ratio, 16 h; series mostly up to 96 µM. The essentials:
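Stably integrated ARE-beta-lactamase reporter HepG2 cells; 16 h compound incubation, 37 C; LiveBLAzer FRET substrate 2 h at room temperature; fluorescence intensity.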

Test [10] in a line: qHTS assay for environmental chemicals that activate the Aryl hydrocarbon Receptor (AhR) signaling pathway (AID 651777). Also: % of control where 0% means no effect; nearly all actives have a fitted effect of over 15% in size. To be noted: 1A2-DRE human hepatoma cells, luciferase, 24 h; activation: stronger effect = higher value. The essentials: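 AhR activation is scored as a rise in luciferase from a stable DRE–CYP1A2 promoter construct in human hepatoma cells. Treatment lasts 24 hr at 37 C; detection uses One-Glo after 30 min at room temperature.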

Test [11] is described as follows: qHTS assay for small molecule agonists of the antioxidant response element (ARE) signaling pathway measured by Nrf2-dependant transcriptional activity (AID 720636; active = well fitted curve in the direction sought with a large enough effect in the repeat runs; an effect the other way counts as inactive or inconclusive; also: % of control where 0% means no effect). To be noted: ARE-luc HepG2, Nrf2 luciferase reporter, 16 h; series mostly up to 92.4 µM. The method in brief: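 First, ARE-luc HepG2 cells attached for 6 hr at 37 C in 1% dialyzed FBS medium. Next, compound or DMSO was added and incubated 16 hr. Finally, ONE-Glo reagent was added and luminescence measured after 30 min.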

Test [12] can be described thus: qHTS assay for small molecule agonists of the antioxidant response element (ARE) signaling pathway measured by Nrf2-dependant transcriptional activity - cell viability counter screen (AID 720653; active = well fitted curve in the direction sought with a large enough effect in the repeat runs; an effect the other way counts as inactive or inconclusive; also: % is scaled to controls: 0 for no effect and ±100 for the full control effect). Conditions: ARE-bla HepG2 viability, CellTiter-Glo ATP luminescence, 16 h; max response: stronger effect = lower value. The essentials:
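ARE-bla HepG2 cells treated with compounds for 16 h at 37C; this counter screen measures viability as intracellular ATP by CellTiter-Glo luminescence after 30 min at room temperature.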

Test [13] is described as follows: qHTS assay for cell viability of the p53RE-bla HCT-116 cell line (AID 743292). Also: % is scaled to controls: 0 for no effect and ±100 for the full control effect; nearly all actives have a fitted effect of over 55% in size. Conditions: p53RE-bla HCT-116 viability, ATP luminescence, 16 h; series mostly up to 95 µM. The essentials: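 Quantitative high-throughput format: compounds in DMSO were pinned onto p53RE-bla HCT-116 cells (4,000/well) and incubated 16 h at 37 C. Total intracellular ATP, read by CellTiter-Glo luminescence, reflects viable cell number.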

For test [14], the target named is Nuclear receptor subfamily 1 group I member 2 (Rattus norvegicus) (UniProt Q9R1A7). Put plainly: qHTS assay for small molecule activators of the rat pregnane X receptor (rPXR) signaling pathway (AID 651751; call rule not given here; also: 0% is about no effect). To be noted: rPXR reporter cells, luciferase (One-Glo), 24 h.
Nuclear receptor subfamily 1 group I member 2 (Rattus norvegicus), sequence (Q9R1A7 whole entry, looked up): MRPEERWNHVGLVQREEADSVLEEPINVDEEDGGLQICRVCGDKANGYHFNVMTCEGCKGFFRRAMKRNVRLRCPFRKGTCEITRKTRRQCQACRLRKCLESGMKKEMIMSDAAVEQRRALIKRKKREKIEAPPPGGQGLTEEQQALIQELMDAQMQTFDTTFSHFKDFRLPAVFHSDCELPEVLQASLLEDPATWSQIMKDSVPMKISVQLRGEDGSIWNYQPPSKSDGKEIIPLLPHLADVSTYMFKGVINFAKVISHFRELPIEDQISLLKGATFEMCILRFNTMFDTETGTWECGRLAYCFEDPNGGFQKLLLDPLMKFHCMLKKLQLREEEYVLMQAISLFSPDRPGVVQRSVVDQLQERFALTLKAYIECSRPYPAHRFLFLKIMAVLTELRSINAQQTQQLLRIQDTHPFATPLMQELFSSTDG
Test [15] is described as follows: qHTS assay for small molecule activators of the human pregnane X receptor (PXR) signaling pathway (AID 720659; call rule not given here; also: 0% is about no effect). Conditions: DPX-2 HepG2 CYP3A4-luciferase, 24 h; series mostly up to 92.3 µM.
Test [16] in a line: qHTS assay for small molecule agonists of retinoid X receptor alpha signaling (AID 588544; calls by dose curve;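 as to activation: 0% = DMSO basal wells and 100% = reference agonist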). To be noted: HEK293T RXRa-UAS-bla, beta-lactamase reporter, 18 h; 530 nm emission.
The target in test [17] is Retinoic acid receptor RXR-alpha (Homo sapiens) (UniProt P19793). Described as above. Conditions: HEK293T RXRa-UAS-bla, beta-lactamase reporter, 18 h; series mostly up to 76.7 µM.
Test [18] in a line: qHTS assay for small molecule activators of the p53 signaling pathway (AID 651743; active = well fitted activation curve with a large enough effect in the signal ratio, not every such curve was filed as active; the % refers to the signal ratio; also: % of control where 0% means no effect). Conditions: HCT-116 p53RE-bla, beta-lactamase FRET ratio, 16 h; activation: stronger effect = higher value. The method in brief:
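Following 16 hours of compound exposure at 37 C, HCT-116 cells bearing the p53RE-bla reporter were loaded with LiveBLAzer B/G FRET substrate for 2 hours at room temperature and fluorescence intensity was recorded.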

Test [19] in a line: qHTS assay for small molecule activators of the nuclear factor-kappa B (NF-kB) signaling pathway (AID 651749; active = well fitted activation curve with a large enough effect in the signal ratio; the % refers to the signal ratio; also: % of control where 0% means no effect). Conditions: NF-kB-bla ME-180 cells, beta-lactamase FRET ratio, 16 h; stronger effect = higher value. The essentials:
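In this qHTS format, compounds acting as activators increase NF-kB-driven beta-lactamase in ME-180 cells, measured as disrupted FRET after 16 hr exposure at 37C and 5% CO2.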

In test [20] the target is Peroxisome proliferator-activated receptor alpha (Homo sapiens) (UniProt Q07869). Put plainly: qHTS assay for small molecule agonists of the peroxisome proliferator-activated receptor alpha (PPARalpha) signaling pathway (AID 651778). Also: % of control where 0% means no effect. Conditions: PathHunter PPARalpha complementation, chemiluminescence, 6 h; max response: stronger effect = higher value. The essentials:
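Enzyme-fragment complementation assay in which ligand-bound PPARalpha translocates and forms an active enzyme that generates chemiluminescence. Cells were plated overnight, exposed to compound for 6 hr at 37 C, and then given detection reagent for 60 min at room temperature.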

Peroxisome proliferator-activated receptor gamma (Homo sapiens), sequence (P37231 whole entry, looked up): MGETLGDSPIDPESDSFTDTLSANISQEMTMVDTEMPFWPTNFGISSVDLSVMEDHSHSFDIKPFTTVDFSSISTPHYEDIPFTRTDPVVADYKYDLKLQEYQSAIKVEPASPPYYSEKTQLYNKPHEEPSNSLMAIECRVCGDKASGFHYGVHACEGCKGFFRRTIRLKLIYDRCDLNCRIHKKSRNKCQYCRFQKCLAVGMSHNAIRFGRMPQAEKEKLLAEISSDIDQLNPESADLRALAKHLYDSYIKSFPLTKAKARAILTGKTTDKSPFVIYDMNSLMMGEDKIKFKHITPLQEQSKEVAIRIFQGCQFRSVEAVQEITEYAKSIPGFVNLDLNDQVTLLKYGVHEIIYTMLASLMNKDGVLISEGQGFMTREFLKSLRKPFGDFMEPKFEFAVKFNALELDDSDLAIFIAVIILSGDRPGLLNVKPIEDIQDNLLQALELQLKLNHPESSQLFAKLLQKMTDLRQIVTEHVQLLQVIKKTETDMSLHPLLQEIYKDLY
Thyroid hormone receptor beta (Homo sapiens), sequence (P10828 whole entry, looked up): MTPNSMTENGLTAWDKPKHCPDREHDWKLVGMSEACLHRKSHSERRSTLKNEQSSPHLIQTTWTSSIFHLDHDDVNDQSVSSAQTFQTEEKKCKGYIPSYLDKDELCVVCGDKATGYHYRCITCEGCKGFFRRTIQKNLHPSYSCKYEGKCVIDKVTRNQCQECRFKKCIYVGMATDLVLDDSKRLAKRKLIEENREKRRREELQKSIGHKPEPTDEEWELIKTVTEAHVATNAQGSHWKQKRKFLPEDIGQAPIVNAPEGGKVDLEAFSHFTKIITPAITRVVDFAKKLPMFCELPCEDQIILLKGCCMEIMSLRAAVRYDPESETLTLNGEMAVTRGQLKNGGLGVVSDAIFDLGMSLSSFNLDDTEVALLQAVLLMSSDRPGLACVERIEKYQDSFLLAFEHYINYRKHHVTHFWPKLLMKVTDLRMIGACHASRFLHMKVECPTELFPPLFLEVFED
Vitamin D3 receptor (Homo sapiens), sequence (P11473 whole entry, looked up): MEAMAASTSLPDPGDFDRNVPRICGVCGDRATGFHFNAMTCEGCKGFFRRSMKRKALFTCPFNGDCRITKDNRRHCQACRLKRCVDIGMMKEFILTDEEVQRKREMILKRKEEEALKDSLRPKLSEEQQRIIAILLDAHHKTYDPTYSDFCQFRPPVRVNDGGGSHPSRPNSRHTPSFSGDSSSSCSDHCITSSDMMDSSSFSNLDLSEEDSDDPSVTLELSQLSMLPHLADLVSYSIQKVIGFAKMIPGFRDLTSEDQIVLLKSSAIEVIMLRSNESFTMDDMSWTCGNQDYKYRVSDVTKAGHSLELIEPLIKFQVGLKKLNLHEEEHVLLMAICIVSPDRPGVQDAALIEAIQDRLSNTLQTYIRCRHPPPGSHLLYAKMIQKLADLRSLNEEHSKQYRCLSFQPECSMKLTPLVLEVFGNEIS
Peroxisome proliferator-activated receptor alpha (Homo sapiens), sequence (Q07869 whole entry, looked up, the tested form may be a part): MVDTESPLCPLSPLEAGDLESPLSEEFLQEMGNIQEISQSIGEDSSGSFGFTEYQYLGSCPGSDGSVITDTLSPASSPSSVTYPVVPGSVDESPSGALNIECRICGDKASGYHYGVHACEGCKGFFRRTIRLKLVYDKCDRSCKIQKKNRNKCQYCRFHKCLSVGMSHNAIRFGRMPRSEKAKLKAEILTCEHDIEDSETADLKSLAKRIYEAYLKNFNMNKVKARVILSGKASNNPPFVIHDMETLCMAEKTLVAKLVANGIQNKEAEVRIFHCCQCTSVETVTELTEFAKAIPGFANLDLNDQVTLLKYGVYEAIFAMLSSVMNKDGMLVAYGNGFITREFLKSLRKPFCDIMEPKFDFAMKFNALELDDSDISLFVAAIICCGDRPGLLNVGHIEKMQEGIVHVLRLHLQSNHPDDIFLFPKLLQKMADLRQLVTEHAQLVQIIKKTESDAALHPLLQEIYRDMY

For the compound `CCCCCCCCOC(=O)c1cc(O)c(O)c(O)c1`, the max response in [1] was -19.5%; in test [6] it was -11.7%; in [7] it was -18.9% (inactive); in [12], -10.2% (inactive); in test [14], -0.212% (inactive). Besides, the outcome in test [2], in test [3], in test [4], in test [5] and in test [15] was inactive. In addition, the activity change % (negative = inhibition) in test [8] was -6.19% (inactive). Besides, the Potency entry in test [9], in [11] and in [13] was “inactive” throughout. For the same compound, in [10], the activation is 0.999% (inactive).
As for `C[Si](C)(C)O[Si](C)(C)O[Si](C)(C)C`, the max response is 25.8% in [1]; -9.58% in test [16]; -9.81% in [6]; -6.04% (inactive) in test [7]; 4.82% (inactive) in test [12]; 0.588% (inactive) in [14]. Also, the result in test [2], in test [3], in [4], in test [5], in test [17] and in [15] was inactive. Further, the activity change % (negative = inhibition) in [8] is -8.82% (inactive). For the same compound, the activation in test [18] is -8.05% (inactive); in test [19], -3.32% (inactive); in test [10] it was -0.707% (inactive). The Potency entry in test [11] and in test [13] was “inactive” in each case.
As for `O=C(O)CCCCCCCCC(=O)O`, the max response in [1] is 1.66%; in test [16] it was 9.91%; in test [20], -0.446% (inactive); in test [12] it was -1.89% (inactive); in test [14] it was -1.81% (inactive). Further, the outcome in test [2], in test [3], in [4], in test [5], in test [17] and in [15] was inactive. The activity change % (negative = inhibition) in [8] was 3.38% (inactive). In addition, the Potency result in test [9], in test [11] and in test [13] was “inactive” each time. The activation in test [18] is 0.877% (inactive); in test [19] it was -1.2% (inactive); in test [10], -2.45% (inactive).
Turning to `O=C(Nc1ccccc1)c1ccccc1O`, the max response was -6.49% in [1], -0.0723% (inactive) in test [20] and -1.47% (inactive) in test [14]. The result in [2] and in test [3] was inactive. Also, the Potency in test [9] was 15.4 µM (active). In [18], the activation was 20.6% (inactive). The Potency result in [13] was “inactive”.
Regarding `C=CC(=C)CCC=C(C)C`, the max response in test [1] was -12.1%; in test [16], 1.9%; in [6] it was 4.75%; in [7], 7.13% (inactive); in test [20], -1.83% (inactive); in [12], 6.84% (inactive). In addition, in test [14], the max response is 2.22% (inactive). The outcome in test [2], in [4], in test [5], in test [17] and in [15] was inactive. In addition, the activity change % (negative = inhibition) in test [8] was 9.36% (inactive). Besides, the Potency entry in [9], in test [11] and in test [13] was “inactive” in each case. Further, the activation is 0.0217% (inactive) in test [18], -0.615% (inactive) in test [19] and 0.322% (inactive) in test [10].
